Compounds with a hit are over-represented: about 19% of the library has one in this group of screens.
HT1080NT lethal: kills 2HG-producing HT-1080-NT fibrosarcoma cells; AID 686970; 360,000 compounds, 1.6% hits; HT-1080-NT fibrosarcoma viability, CellTiter-Glo ATP luminescence, 48 h; Potency, µM (top dose mostly 46.1 µM), inactives show at the top dose activity, negative = less viability, actives largely listed as cytotoxic;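 also: NT is the 2HG producing partner of a matched IDH1 knockdown line; potency is read from the fitted curve at half-maximal effect; 0% = DMSO-treated cells and -100% = media-only wells without cells; nearly all actives have a fitted effect of over 55% in size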
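Viability by CellTiter-Glo luminescence after 48 h compound exposure at 37C of HT-1080-NT cells (750/well, RPMI, 5% FBS). % activity scaled between DMSO wells and medium-only wells, then curve-fitted and categorized by curve class.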
HT1080 IDH1KD tx: HT-1080 IDH1 knockdown cell toxicity (counter line); HT-1080 IDH1 knockdown viability, ATP luminescence, 48 h; Potency, µM (titrated, usually from 46.1 µM), for inactives: top-dose activity, negative = toxicity, most hits filed as cytotoxic; 360,000 compounds, 2% hits;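 also: potency is read from the fitted curve at half-maximal effect; 0% = DMSO wells and -100% = cell-free medium wells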
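After a 2 h attachment period, IDH1KD HT-1080 cells took pin-transferred compound for 48 h at 37 °C; ATP-based luminescence after 10 min room-temperature reagent incubation reported viability.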
IL1B secr inh: inhibitors of inflammasome signaling (IL-1 beta secretion) | THP-1 LPS/ATP IL-1B secretion, AlphaLISA, 16 h; hits give low values | 360,000 compounds, 4.7% hits | activity change, % at 57.5 µM; in the data active = activity change below about -50%; inconclusive = mostly about -30% to -49%
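Secreted IL-1B measured by AlphaLISA bead assay after 16 h compound exposure of THP-1 cells; compounds (final up to 57.5 uM) added 1 h before LPS (250 ng/mL) and ATP (1.25 mM) stimulation; lower signal means less secretion.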
DT40 TDP1 CPT: DT40-hTDP1 cell growth loss with CPT | chicken DT40 Tdp1-/-;hTDP1 cells + 20 nM CPT, ATP luminescence, 48 h | Potency, µM (titrated, usually from 46.2 µM), for inactives: top-dose activity change, negative = growth inhibition, most hits filed as inhibitors | 420,000 compounds, 12% hits | AID 686979; also: potency is read from the fitted curve at half-maximal effect; nearly all actives have a fitted effect of over 55% in size
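Cell growth measured by CellTiter-Glo luminescence after a minimum 48 h, 37 C compound exposure with 20 nM CPT in Tdp1-knockout DT40 cells stably expressing hTDP1, seeded 400/well; qHTS titration format.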
TDP1 cell noCPT: qHTS for Inhibitors of human tyrosyl-DNA phosphodiesterase 1 (TDP1): qHTS in cells in absence of CPT; 420,000 compounds, 15% hits; AID 686978, 2013; Potency, µM (doses to about 46.2 µM), without a hit: at the highest dose activity change, negative = growth inhibition, usual class: inhibitors; DT40 Tdp1-/- hTDP1 cells, no CPT, ATP luminescence, 48 h; also: potency is read from the fitted curve at half-maximal effect; nearly all actives have a fitted effect of over 55% in size
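A cellular qHTS used chicken DT40 cells lacking endogenous Tdp1 but carrying stably transfected human TDP1. Compounds were applied without camptothecin, and cell growth kinetics were judged by ATP-dependent luminescence after ≥48 hr.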
The depositor's hits bear a star; ? = inconclusive; . = no result given; [ ] = dose if it differs, or a comment. Unless noted, calls follow the shape of the dose curve; as a rule, active = well fitted curve in the direction sought with a large enough effect; inconclusive = small, poorly fitted or top-dose-only effect, or another doubt; inactive = no such curve, though single readings can be large; an effect the other way counts as inactive or inconclusive. Unless noted, % is scaled to controls: 0 for no effect and ±100 for the full control effect.

SMILES | HT1080NT lethal | HT1080 IDH1KD tx | IL1B secr inh | DT40 TDP1 CPT | TDP1 cell noCPT
C[C@H](CO)N1C[C@H](C)[C@@H](CN(C)Cc2ccc(C(=O)Nc3ccccc3N)cc2)Oc2c(NC(=O)C3CCCCC3)cccc2C1=O | -10% | -1% | -22 | 15µM* | 15µM*
CC1C(=O)Nc2ccc(S(=O)(=O)N3CCCCCC3)cc21 (stereo not given) | 0%[9.24 µM] | 4% | 10 | -10% | -5%
CCOC(=O)N1CCC(NS(=O)(=O)c2ccc(C)cc2)CC1 | -3% | 0% | 8 | -26% | ?
CCCCn1c2nc3ccccc3nc2c2c(=O)n(CCC)cnc21 | 11% | 9% | -9 | ? | ?
CCOC(=O)C1CCCN(c2nc3ccccc3nc2C(C#N)C(=O)OCCOC)C1 (stereo not given) | -5% | -8% | -18 | ? | 21µM*
C/C(N)=C(/C#N)C(=O)COC(=O)C1CCN(S(=O)(=O)c2cccs2)CC1 | 3% | 2% | 9 | -3% | -26%
CS(=O)(=O)Nc1ccc(C(=O)CC(=O)Nc2ccc([N+](=O)[O-])cc2)cc1 | -20% | -15% | -10 | -1% | -18%
Nc1nc(NCc2ccco2)nc(N2CCN(Cc3ccccc3)CC2)c1[N+](=O)[O-] | -5% | -6% | 40 | ? | 18µM*
O=C(c1cccc(S(=O)(=O)N2CCOCC2)c1)N1CCN(C/C=C/c2ccccc2)CC1 | 0% | 0% | 7 | ? | ?
CCOc1ccccc1C(=O)Nc1cc2c(cc1N1CCOCC1)n(C)c(=O)n2C | . | . | . | 15µM* | 16µM*
COc1ccc(CN2C(=O)CN(S(C)(=O)=O)CC2(C)C(=O)NCc2ccccc2)cc1OC (stereo not given) | 13% | 7% | -7 | 27% | 19%
O=C1CN(C(=O)c2cc3ccccc3oc2=O)C(c2ccc(F)cc2)c2cc(Br)ccc2N1 (stereo not given) | -14% | -6% | 1 | 13µM* | ?
CC1CN(S(=O)(=O)c2ccc(CN3C(=O)c4cccnc4C3=O)s2)c2ccccc2O1 (stereo not given) | 18% | 10% | 0 | -18% | 7%
Cc1cccc2cc(CN(C(=O)c3ccc(-c4ccc(F)cc4)cc3)C3CC3)c(N3CCC(O)CC3)nc12 | . | . | . | ? | 23µM*
Cc1ccc(-n2ncc(C(=O)N3CCN(C(=O)c4ccco4)CC3)c2C2CCN(C(=O)OC(C)(C)C)CC2)cc1 | . | . | . | -3% | -10%
COc1ccccc1CN1CCN(C(CC(C)C)c2nnnn2Cc2cccs2)CC1 (stereo not given) | -8% | -2% | ? | 18µM* | ?
COC(=O)CSc1[nH]c2cc(C)ccc2c1[N+](=O)[O-] | 0% | -6% | 42 | ? | ?
Cc1ccc2c(=O)cc(C(=O)Nc3c(C(=O)c4ccccc4)oc4ccccc34)oc2c1C | . | . | . | -9% | -11%
CCOC(=O)C1(Cc2cccc(OC)c2)CCCN(C(=O)c2cc(C)oc2C)C1 (stereo not given) | -2% | -3% | 8 | 21µM* | 13µM*
Cc1cccc(-n2cc(-c3ccccc3)c3c(NC(C)C)ncnc32)c1 | . | . | . | 21µM* | 23µM*
COc1cccc(/C=C2\SC(=S)N(CCCC(=O)Nc3cc(C)on3)C2=O)c1 | -1% | 4% | -13 | -27% | -6%
Cc1ccc(C(=O)N2CCN(c3ccccc3Cl)CC2)cc1[N+](=O)[O-] | -2% | 3% | -10 | 29µM* | ?
Nc1nc(OCC2CCCCC2)c2[nH]cnc2n1 | ? | ? | -28 | -12% | ?
Cc1ccc(C(C)C)cc1OCC(=O)Nc1ccc(N2CCCCC2)cc1 | 4% | -8% | -6 | ? | ?
NC1=NC[C@H](Cc2ccccc2)N1CCc1cccc(F)c1 | 2% | -3% | -26 | 13µM* | 12µM*
SMILES | HT1080NT lethal | HT1080 IDH1KD tx | IL1B secr inh | DT40 TDP1 CPT | TDP1 cell noCPT
OC(CNc1ncnc2sccc12)c1ccccc1 (stereo not given) | ? | ? | -24 | 4.1µM* | 5.2µM*
CC(C)N1CCc2c(sc(NC(=O)c3cc4cc([N+](=O)[O-])ccc4s3)c2C(N)=O)C1 | ? | ? | 121 | 4.6µM* | 4.6µM*
COc1ccc(OCC(=O)OCC(=O)c2ccc(OC)c(F)c2)cc1 | 9% | 12% | -15 | 3% | 2%
CCOC(=O)c1cnc(-n2nc(C)cc2C)nc1N(C)C | 13% | 11% | -10 | ? | ?
COc1ccc(C)cc1NC(=O)NC1CCN(Cc2ccccc2)CC1 | -2% | 5% | -20 | 23µM* | ?
CCOC(=O)[C@@H]1[C@H]2COc3ccccc3[C@H]2N2C(=O)N(c3ccc(Cl)cc3)C(=O)[C@@]12C | ? | 0% | 12 | ? | ?
Nc1nc(SCC(=O)N2N=C(c3ccc(Cl)cc3)CC2c2ccco2)n[nH]1 (stereo not given) | -14% | -24% | -13 | ? | -7%
COc1ccc(OC)c(NC(=O)CN(c2ccc(C(C)C)cc2)S(=O)(=O)c2c(C)noc2C)c1 | ? | ? | 10 | ? | ?
CCSc1ccccc1C(=O)Nc1ccc([N+](=O)[O-])cc1OC | -1% | 0% | 0 | ? | 21µM*
O=C(CN1CCN(C(=O)N2CCOCC2)CC1)Nc1cc(Cl)ccc1Cl | -7% | -1% | 20 | ? | 13µM*
COc1cc(/C=N/Nc2nc3ccccc3[nH]2)cc(OC)c1O | -30% | ? | -99* | 4.1µM* | 3.7µM*
Cc1ccccc1Oc1cc(NC(=O)CCCn2nc(C)c([N+](=O)[O-])c2C)cc([N+](=O)[O-])c1 | -2% | -11% | -56* | ? | ?
Cc1cc(C(=O)Nc2ccc(Br)cn2)sc1C | -2% | -6% | -16 | -17% | -12%
COc1ccc(-n2ccnc(NCCc3ccc(S(N)(=O)=O)cc3)c2=O)cc1 | . | . | . | 3% | -27%
COC(=O)c1ccc(NC(=O)c2sc3nc(-c4ccccc4)cn3c2C)cc1 | -1% | -2% | -23 | 6.5µM* | 2.6µM*
Cc1ccc(S(=O)(=O)/N=C(/Nc2cccc(O)c2)c2ccccc2)cc1 | -24% | -15% | -9 | ? | ?
CCOC(=O)CCCc1sc(N)nc1-c1[nH]c(=O)[nH]c1C | -5% | 4% | -83* | ? | -3%
